# Test results taken from publication PMC5515408, “Sequence-specific DNA binding by MYC/MAX to low-affinity non-E-box motifs”.
# In all, about 5,000 sequences were measured (“log2 normalized fluorescence”: median about 0.089, highest 2% from about 0.81 on). The full list was thinned out, with the highest values kept by preference.
# Molecular target: MYC (p64);MAX (p21), in MYC:MAX (human;human, UniProt P01106-1;P61244-2 1-439;1-151, |)
# Assay: protein-binding microarray (anti-MAX antibody); PBM: 15 mM Tris-HCl pH 7.5, 100 mM KCl, 0.075% NP40, 7.5 mM beta-mercaptoethanol, 375 ng/ul BSA, 8 ng/ul poly(dA-dT):(dA-dT), 550 ng complex, 60 min, room tempe; high values mean tight binding
# Conditions: protein: recombinant;recombinant; tags: 6xHis;6xHis; copies: 1;1; label: 3' end of printed strand (linker) attached to glass slide; dsDNA, one strand shown
# Outline: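 Recombinant His-tagged human MYC:MAX or MAX:MAX dimers (550 ng, expressed in E. coli) were incubated for 60 min at room temperature in Tris-KCl buffer, pH 7.5, with NP40, BSA and poly(dA-dT) competitor. The custom Agilent glass array held ~5000 unique 12-nt sequences, each spotted in triplicate and made double-stranded by primer extension. Bound protein was detected with anti-MAX and secondary antibodies and scanned at 543 nm. Binding is reported as log2 normalized fluorescence.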
# Sequence of MYC (p64);MAX (p21), in MYC:MAX (P01106 16-454, chain 1 of 2): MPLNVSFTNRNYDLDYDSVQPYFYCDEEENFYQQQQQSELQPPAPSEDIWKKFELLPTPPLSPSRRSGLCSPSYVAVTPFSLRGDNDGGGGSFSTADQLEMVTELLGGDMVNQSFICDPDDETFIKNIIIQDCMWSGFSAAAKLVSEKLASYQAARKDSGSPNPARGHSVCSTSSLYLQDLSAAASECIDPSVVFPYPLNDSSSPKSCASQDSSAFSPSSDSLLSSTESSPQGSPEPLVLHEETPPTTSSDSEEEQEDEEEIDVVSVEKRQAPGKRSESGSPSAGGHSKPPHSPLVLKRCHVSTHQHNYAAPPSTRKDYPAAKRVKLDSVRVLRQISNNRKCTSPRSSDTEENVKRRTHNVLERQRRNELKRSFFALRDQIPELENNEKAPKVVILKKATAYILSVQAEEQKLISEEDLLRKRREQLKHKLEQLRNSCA
# Sequence of MYC (p64);MAX (p21), in MYC:MAX (P61244 other isoform, or with tags, fused parts or gaps |, chain 2 of 2): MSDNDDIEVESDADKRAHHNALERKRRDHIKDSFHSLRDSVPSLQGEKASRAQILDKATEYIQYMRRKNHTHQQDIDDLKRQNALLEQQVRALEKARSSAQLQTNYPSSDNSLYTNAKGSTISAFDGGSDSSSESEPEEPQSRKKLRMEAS
row,Sequence,binding signal
1,CCGGCTGATCATTTGTATTAATAGCTAAGATTACTATATCGACG,0.247 log2 normalized fluorescence
2,CCGGCTGACGTGTGGTATTAATAGCTAAGATTACTATATCGACG,0.252 log2 normalized fluorescence
3,CCGGCTGAGGGCTTGTATTAATAGCTAAGATTACTATATCGACG,0.0447 log2 normalized fluorescence
4,CCGGCTGACACGTGCAGTTAATAGCTAAGATTACTATATCGACG,0.746 log2 normalized fluorescence
5,CCGGCTAAGACGTGGTATTAATAGCTAAGATTACTATATCGACG,0.411 log2 normalized fluorescence
6,CCGGCTGTCACGTGGTATTAATAGCTAAGATTACTATATCGACG,0.706 log2 normalized fluorescence
7,CCGGCTTACACGTGCTATTAATAGCTAAGATTACTATATCGACG,1.02 log2 normalized fluorescence
8,CCGGCTGCCACGTGGTATTAATAGCTAAGATTACTATATCGACG,0.82 log2 normalized fluorescence
9,CCGGCTTAGACGTGGTATTAATAGCTAAGATTACTATATCGACG,0.235 log2 normalized fluorescence
10,CCGGCGGACGCGTGGTATTAATAGCTAAGATTACTATATCGACG,0.64 log2 normalized fluorescence
11,CCGGCTGGCACGTGGTGTTAATAGCTAAGATTACTATATCGACG,0.954 log2 normalized fluorescence
12,CCGGCAACCACGTGGTATTAATAGCTAAGATTACTATATCGACG,0.742 log2 normalized fluorescence
13,CCGGCTGACTCGTGGCATTAATAGCTAAGATTACTATATCGACG,0.584 log2 normalized fluorescence
14,CCGGCTGAAGGGGGGTATTAATAGCTAAGATTACTATATCGACG,0.855 log2 normalized fluorescence
15,CCGGCCGCCACGTGGTCTTAATAGCTAAGATTACTATATCGACG,0.884 log2 normalized fluorescence
16,CCGGCTGGCACCTGGCATTAATAGCTAAGATTACTATATCGACG,0.319 log2 normalized fluorescence
17,CCGGCTGAAGTTCAGTATTAATAGCTAAGATTACTATATCGACG,0.0781 log2 normalized fluorescence
18,CCGGCTGAGGACCGGTATTAATAGCTAAGATTACTATATCGACG,-0.014 log2 normalized fluorescence
19,CCGGCGCAAACGTGGTATTAATAGCTAAGATTACTATATCGACG,0.579 log2 normalized fluorescence

row,Sequence,binding signal
1,CCGGCGGACACGTGTGATTAATAGCTAAGATTACTATATCGACG,0.779 log2 normalized fluorescence
2,CCGGCTGACACGTGGACTTAATAGCTAAGATTACTATATCGACG,0.734 log2 normalized fluorescence
3,CCGGCTGACACGTGCTTTTAATAGCTAAGATTACTATATCGACG,0.771 log2 normalized fluorescence
4,CCGGCTGACCCGTGGTCTTAATAGCTAAGATTACTATATCGACG,0.399 log2 normalized fluorescence
5,CCGGCTGTCAAGTGGCATTAATAGCTAAGATTACTATATCGACG,0.1 log2 normalized fluorescence
6,CCGGCTGAAATCGCGTATTAATAGCTAAGATTACTATATCGACG,0.18 log2 normalized fluorescence
7,CCGGCTGAAAGGCCGTATTAATAGCTAAGATTACTATATCGACG,0.17 log2 normalized fluorescence
8,CCGGCTGAAAAGAGGTATTAATAGCTAAGATTACTATATCGACG,-0.00138 log2 normalized fluorescence
9,CCGGCCCACACGTGGTGTTAATAGCTAAGATTACTATATCGACG,0.705 log2 normalized fluorescence
10,CCGGCTGGTACGTGGTCTTAATAGCTAAGATTACTATATCGACG,0.364 log2 normalized fluorescence
11,CCGGCCGTCACGTGGTTTTAATAGCTAAGATTACTATATCGACG,0.74 log2 normalized fluorescence
12,CCGGCTGATACAGTGTATTAATAGCTAAGATTACTATATCGACG,0.0568 log2 normalized fluorescence
13,CCGGCAGACACGCGGTCTTAATAGCTAAGATTACTATATCGACG,0.8 log2 normalized fluorescence
14,CCGGCTGACACGTGAGCTTAATAGCTAAGATTACTATATCGACG,0.713 log2 normalized fluorescence
15,CCGGCTGACACGTGCACTTAATAGCTAAGATTACTATATCGACG,0.88 log2 normalized fluorescence
16,CCGGCTGAACCAACGTATTAATAGCTAAGATTACTATATCGACG,0.302 log2 normalized fluorescence
17,CCGGCAGATACGTGGTGTTAATAGCTAAGATTACTATATCGACG,0.257 log2 normalized fluorescence
18,CCGGCTAACACGTGGTTTTAATAGCTAAGATTACTATATCGACG,1.01 log2 normalized fluorescence
19,CCGGCTGATCGCTTGTATTAATAGCTAAGATTACTATATCGACG,-0.00084 log2 normalized fluorescence

row,Sequence,binding signal
1,CCGGCTTACACGTGGGATTAATAGCTAAGATTACTATATCGACG,0.81 log2 normalized fluorescence
2,CCGGCTGAACGAAAGTATTAATAGCTAAGATTACTATATCGACG,0.0903 log2 normalized fluorescence
3,CCGGCTGACACGCGGTATTAATAGCTAAGATTACTATATCGACG,0.487 log2 normalized fluorescence
4,CCGGCTGACACGTGTTATTAATAGCTAAGATTACTATATCGACG,0.722 log2 normalized fluorescence
5,CCGGCCGACACGTCGTATTAATAGCTAAGATTACTATATCGACG,0.338 log2 normalized fluorescence
6,CCGGCTGACAAGTGGGATTAATAGCTAAGATTACTATATCGACG,0.302 log2 normalized fluorescence
7,CCGGCGGACCCGTGGTATTAATAGCTAAGATTACTATATCGACG,0.439 log2 normalized fluorescence
8,CCGGCTGGAACGTGGTATTAATAGCTAAGATTACTATATCGACG,0.66 log2 normalized fluorescence
9,CCGGCTGACACGACATATTAATAGCTAAGATTACTATATCGACG,0.459 log2 normalized fluorescence
10,CCGGCTGAACATACGTATTAATAGCTAAGATTACTATATCGACG,0.202 log2 normalized fluorescence
11,CCGGCACGCACGTGGTATTAATAGCTAAGATTACTATATCGACG,0.838 log2 normalized fluorescence
12,CCGGCCTACACGTGGTATTAATAGCTAAGATTACTATATCGACG,0.805 log2 normalized fluorescence
13,CCGGCTGACAGTTGGTATTAATAGCTAAGATTACTATATCGACG,0.112 log2 normalized fluorescence
14,CCGGCTGATGCGCAGTATTAATAGCTAAGATTACTATATCGACG,0.0262 log2 normalized fluorescence
15,CCGGCTATCACGTGGGATTAATAGCTAAGATTACTATATCGACG,0.804 log2 normalized fluorescence
16,CCGGCTGAGCAGCGGTATTAATAGCTAAGATTACTATATCGACG,0.0954 log2 normalized fluorescence
17,CCGGCAAACACGATGTTTTAATAGCTAAGATTACTATATCGACG,0.827 log2 normalized fluorescence
18,CCGGCTGACCAAGTGTATTAATAGCTAAGATTACTATATCGACG,0.214 log2 normalized fluorescence
